PubChem BioAssay (EPA / NIEHS)
The source made the active and inactive calls. The calls were made as follows: active = hit-call score of the fitted dose curve at least 0.9, where 1 is the maximum; inactive = score below 0.9.

How the values were obtained:
[1] = molecular target: CCAAT/enhancer-binding protein beta (Homo sapiens) (UniProt P17676); assay: ATG_C_EBP_CIS: Attagene CIS-FACTORIAL HepG2 Assay for human CCAAT/Enhancer Binding Protein (C/EBP) beta (AID 2282927); details: HepG2 Attagene cis-factorial transcription factor reporter; actives raise or lower the signal
Sequence of CCAAT/enhancer-binding protein beta (Homo sapiens) (P17676 whole entry, looked up): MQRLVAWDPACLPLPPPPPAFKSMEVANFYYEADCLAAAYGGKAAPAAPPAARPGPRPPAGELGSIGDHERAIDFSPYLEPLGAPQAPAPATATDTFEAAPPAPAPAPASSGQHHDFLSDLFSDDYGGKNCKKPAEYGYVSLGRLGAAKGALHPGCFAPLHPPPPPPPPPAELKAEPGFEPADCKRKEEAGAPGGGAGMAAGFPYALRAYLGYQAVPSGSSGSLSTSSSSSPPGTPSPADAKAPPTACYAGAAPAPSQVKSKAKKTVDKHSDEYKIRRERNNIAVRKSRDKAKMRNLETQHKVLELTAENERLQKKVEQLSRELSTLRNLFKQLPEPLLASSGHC
How it was run: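 Endogenous transcription factor activity in human liver HepG2 cells is inferred from induction of a CEBPB-linked reporter mRNA. Exposure lasts 24 h; activity is fitted in both directions relative to DMSO.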

[2] = ATG_CMV_CIS: Attagene CIS-FACTORIAL HepG2 Assay for human CMV (Internal Marker) (AID 2282928); details: HepG2 CMV promoter reporter, transcription factor profiling; actives raise or lower the signal;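 also: endpoint acts as a background internal control marker rather than a target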
How it was run: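 Fluorescence intensity of RT-PCR-derived reporter fragments, resolved by capillary electrophoresis, gives the signal. HepG2 liver cells bearing transfected cis-element reporters were treated 24 h; activity in either direction was fit relative to DMSO-treated controls.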

[3] = ATG_DR4_LXR_CIS: Attagene CIS-FACTORIAL HepG2 Assay for human Liver X Receptor (LXR), DR4 submotif (AID 2282929); details: HepG2 Attagene DR4 cis-reporter, mRNA transcription; actives raise or lower the signal
How it was run: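 Cells were transfected with multiple reporter transcription units, exposed to chemicals for 24 hours, then lysed for RNA. Reporter mRNA induction was measured by RT-PCR with capillary electrophoresis detection and fitted in both directions relative to DMSO.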

[4] = molecular target: Aryl hydrocarbon receptor (Homo sapiens) (UniProt P35869); assay: ATG_Ahr_CIS: Attagene CIS-FACTORIAL HepG2 Assay for human Aryl Hydrocarbon Receptor (Ahr) (AID 2282930); details: HepG2 AhR cis-factorial reporter transcription; actives raise or lower the signal
Sequence of Aryl hydrocarbon receptor (Homo sapiens) (P35869 whole entry, looked up): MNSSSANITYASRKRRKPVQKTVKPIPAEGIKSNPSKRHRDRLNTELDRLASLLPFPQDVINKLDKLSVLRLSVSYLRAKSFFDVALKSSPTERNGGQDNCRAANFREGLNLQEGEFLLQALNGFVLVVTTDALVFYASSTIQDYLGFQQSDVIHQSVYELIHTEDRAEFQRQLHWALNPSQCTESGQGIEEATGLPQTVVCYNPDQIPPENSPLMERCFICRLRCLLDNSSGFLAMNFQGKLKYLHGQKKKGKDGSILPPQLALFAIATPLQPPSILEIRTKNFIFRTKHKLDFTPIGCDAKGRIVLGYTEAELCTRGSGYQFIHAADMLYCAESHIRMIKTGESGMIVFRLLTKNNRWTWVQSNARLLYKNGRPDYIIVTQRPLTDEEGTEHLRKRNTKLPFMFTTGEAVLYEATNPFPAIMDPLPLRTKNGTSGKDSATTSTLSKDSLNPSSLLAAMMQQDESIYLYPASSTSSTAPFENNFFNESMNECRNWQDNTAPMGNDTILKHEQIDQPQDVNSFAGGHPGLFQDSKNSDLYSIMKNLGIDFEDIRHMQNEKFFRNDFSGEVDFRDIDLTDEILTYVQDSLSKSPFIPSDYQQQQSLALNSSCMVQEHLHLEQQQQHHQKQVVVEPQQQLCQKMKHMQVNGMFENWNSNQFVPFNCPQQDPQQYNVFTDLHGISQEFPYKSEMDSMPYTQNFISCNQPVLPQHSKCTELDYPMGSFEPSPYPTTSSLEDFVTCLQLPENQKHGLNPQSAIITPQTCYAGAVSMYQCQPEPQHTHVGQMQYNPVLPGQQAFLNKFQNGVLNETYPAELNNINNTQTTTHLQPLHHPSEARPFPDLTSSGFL
How it was run: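 Transient MRTU transfection of HepG2 → 24 h compound exposure → total RNA, oligo(dT) RT → PCR, 6-FAM extension, HpaI cut → CE fluorescence. DMSO = baseline; bidirectional curve fit.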

[5] = ATG_AP_1_CIS: Attagene CIS-FACTORIAL HepG2 Assay for human Activator Protein 1 (AP-1) (AID 2282931); details: HepG2 Attagene cis-factorial AP-1 reporter mRNA; actives raise or lower the signal
How it was run: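 Endogenous transcription-factor activity in human HepG2 liver cells is read through a cis-promoter reporter transcript, sampled 24 h after dosing. Detection uses RT-PCR with capillary electrophoresis; values come from bidirectional fitting relative to DMSO.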

[6] = ATG_AP_2_CIS: Attagene CIS-FACTORIAL HepG2 Assay for human Activator Protein 2 (AP-2) (AID 2282932); details: HepG2 AP-2 cis-reporter, Attagene transcription factor profiling; actives raise or lower the signal
How it was run: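 Endogenous transcription factor activity is reported through transfected multiplex reporter constructs in HepG2, after 24 h of compound exposure. Transcripts were quantified by RT-PCR and capillary electrophoresis of fluorescent fragments. Bidirectional fit against DMSO.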

[7] = molecular target: Transcription factor E2F1 (Homo sapiens) (UniProt Q01094); assay: ATG_E2F_CIS: Attagene CIS-FACTORIAL HepG2 Assay for human E2F Transcription Factor 1 (AID 2282935); details: HepG2 Attagene cis-reporter, E2F reporter RNA transcripts; actives raise or lower the signal
Sequence of Transcription factor E2F1 (Homo sapiens) (Q01094 whole entry, looked up): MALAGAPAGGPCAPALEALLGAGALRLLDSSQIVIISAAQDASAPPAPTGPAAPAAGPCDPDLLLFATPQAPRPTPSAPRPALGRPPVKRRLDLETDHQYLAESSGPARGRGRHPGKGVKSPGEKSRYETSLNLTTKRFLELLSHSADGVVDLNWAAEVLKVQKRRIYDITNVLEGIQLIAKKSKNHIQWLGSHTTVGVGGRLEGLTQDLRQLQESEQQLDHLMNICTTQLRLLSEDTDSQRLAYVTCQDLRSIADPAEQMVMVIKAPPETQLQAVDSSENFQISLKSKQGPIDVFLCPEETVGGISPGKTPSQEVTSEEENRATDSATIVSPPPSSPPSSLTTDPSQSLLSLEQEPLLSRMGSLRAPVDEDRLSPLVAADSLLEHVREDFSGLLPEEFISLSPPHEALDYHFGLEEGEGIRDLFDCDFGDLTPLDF
How it was run: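 Gain or loss of reporter transcript, fitted against DMSO, reflects E2F1-driven transcription. Transiently transfected HepG2 dosed 24 h before RNA isolation. Quantified by fluorescent RT-PCR products separated by capillary electrophoresis.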

[8] = ATG_E_Box_CIS: Attagene CIS-FACTORIAL HepG2 Assay for human Enhancer Box (E-box) (AID 2282936); details: HepG2 E-box cis-reporter transcription, actives raise or lower the signal
How it was run: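 E-box-driven reporter transcripts measured in transiently transfected HepG2 after 24 h exposure: RNA reverse-transcribed, PCR-amplified, fluorescently labelled, digested and resolved by capillary electrophoresis. Gain or loss relative to DMSO.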

[9] = ATG_M_61_CIS: Attagene CIS-FACTORIAL HepG2 Assay for M61 Transcription Factor (Internal Marker) (AID 2282937); details: HepG2 Attagene CIS-FACTORIAL M61 internal marker reporter; actives raise or lower the signal
How it was run: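 Cells were transfected with reporter units under cis-regulatory promoters, treated with chemicals for 24 h, then lysed for RNA. Reporter transcripts were quantified by RT-PCR and capillary electrophoresis, and activity was fitted bidirectionally against DMSO.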

[10] = ATG_EGR_CIS: Attagene CIS-FACTORIAL HepG2 Assay for human Early Growth Response 1 (EGR1) (AID 2282938); details: HepG2 Attagene CIS-FACTORIAL EGR reporter mRNA; actives raise or lower the signal
How it was run: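 Endogenous TF activity in HepG2 liver cells was gauged through cis-promoter reporter constructs transiently transfected. After 24 h dosing, reporter mRNA was quantified by RT-PCR and capillary electrophoresis, and curves fitted in both directions versus DMSO.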

[11] = ATG_M_19_CIS: Attagene CIS-FACTORIAL HepG2 Assay for M19 Transcription Factor (Internal Marker) (AID 2282939); details: HepG2 Attagene CIS-FACTORIAL M19 internal marker reporter; actives raise or lower the signal
How it was run: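 Chemical-treated HepG2 (24 h) with MRTU constructs; reporter transcripts detected by fluorescent RT-PCR fragment analysis on capillary electrophoresis. Internal background marker, DMSO as baseline.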

[12] = ATG_ERE_CIS: Attagene CIS-FACTORIAL HepG2 Assay for Estrogen Response Element (ERE) (AID 2282940); details: HepG2 ERE cis-reporter, Attagene RNA transcript; actives raise or lower the signal
How it was run: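 Human liver cells (HepG2) bearing transiently transfected, promoter-regulated reporter units were exposed 24 h. Reporter mRNA induction was detected by capillary electrophoresis of labelled RT-PCR products and fitted bidirectionally to DMSO.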

[13] = ATG_Ets_CIS: Attagene CIS-FACTORIAL HepG2 Assay for human Erythroblast Transformation Specific (ETS) (AID 2282941); details: HepG2 ETS cis-reporter transcription, actives raise or lower the signal
How it was run: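 Multiplexed reporter transcript profiling: HepG2, 24 h treatment, total RNA to cDNA, PCR, 6-FAM labelling, HpaI cut, capillary electrophoresis. Gain- or loss-of-signal fitted against DMSO.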

[14] = molecular target: Hepatocyte nuclear factor 3-beta (Homo sapiens) (UniProt Q9Y261); assay: ATG_FoxA2_CIS: Attagene CIS-FACTORIAL HepG2 Assay for human Forkhead box A2 (FOXA2) (AID 2282942); details: HepG2 cis-reporter transcription factor activity, 24 h; actives raise or lower the signal
Sequence of Hepatocyte nuclear factor 3-beta (Homo sapiens) (Q9Y261 whole entry, looked up): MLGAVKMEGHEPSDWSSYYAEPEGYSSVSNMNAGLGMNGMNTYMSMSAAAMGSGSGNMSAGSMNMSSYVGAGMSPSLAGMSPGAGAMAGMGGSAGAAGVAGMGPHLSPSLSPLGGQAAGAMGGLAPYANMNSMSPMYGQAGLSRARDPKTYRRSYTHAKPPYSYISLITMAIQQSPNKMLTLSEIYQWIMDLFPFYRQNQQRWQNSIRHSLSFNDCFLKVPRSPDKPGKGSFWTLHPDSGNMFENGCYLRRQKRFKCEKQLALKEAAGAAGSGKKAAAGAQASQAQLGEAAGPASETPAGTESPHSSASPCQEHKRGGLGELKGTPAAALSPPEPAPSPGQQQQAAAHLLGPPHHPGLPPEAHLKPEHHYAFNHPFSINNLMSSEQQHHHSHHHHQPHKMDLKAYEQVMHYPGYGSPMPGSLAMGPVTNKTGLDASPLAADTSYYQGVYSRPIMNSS
How it was run: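 Endogenous transcription factor activity was read in HepG2 cells carrying transiently transfected cis-promoter reporter units. After 24 h dosing, reporter mRNA was quantified by RT-PCR and capillary electrophoresis, and values fitted bidirectionally versus DMSO.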

[15] = ATG_FoxO_CIS: Attagene CIS-FACTORIAL HepG2 Assay for human Forkhead box O (FoxO) (AID 2282943); details: HepG2 Attagene cis-reporter, FoxO element, mRNA; actives raise or lower the signal
How it was run: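 HepG2, transient MRTU transfection (cis element, endogenous TFs). Dose 24 h. TriZol RNA → oligo(dT) RT → PCR → 6-FAM primer extension → HpaI cut → CE. Gain/loss vs DMSO.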

[16] = ATG_GLI_CIS: Attagene CIS-FACTORIAL HepG2 Assay for human Zinc Finger Protein GLI1 (AID 2282945); details: HepG2, Attagene cis-factorial reporter mRNA, GLI element; actives raise or lower the signal
How it was run: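 Bidirectional curve fits relative to DMSO, using reporter mRNA levels from RT-PCR plus capillary electrophoresis. Cells were HepG2 transiently carrying cis-regulated reporter constructs, harvested 24 h after dosing.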

[17] = molecular target: Bile acid receptor (Homo sapiens) (UniProt Q96RI1); assay: ATG_IR1_CIS: Attagene CIS-FACTORIAL HepG2 Assay for human Nuclear Receptor Subfamily 1 Group H Member 4 (NR1H4), IR1 submotif (AID 2282946); details: IR1 reporter transcription, actives raise or lower the signal
Sequence of Bile acid receptor (Homo sapiens) (Q96RI1 whole entry, looked up): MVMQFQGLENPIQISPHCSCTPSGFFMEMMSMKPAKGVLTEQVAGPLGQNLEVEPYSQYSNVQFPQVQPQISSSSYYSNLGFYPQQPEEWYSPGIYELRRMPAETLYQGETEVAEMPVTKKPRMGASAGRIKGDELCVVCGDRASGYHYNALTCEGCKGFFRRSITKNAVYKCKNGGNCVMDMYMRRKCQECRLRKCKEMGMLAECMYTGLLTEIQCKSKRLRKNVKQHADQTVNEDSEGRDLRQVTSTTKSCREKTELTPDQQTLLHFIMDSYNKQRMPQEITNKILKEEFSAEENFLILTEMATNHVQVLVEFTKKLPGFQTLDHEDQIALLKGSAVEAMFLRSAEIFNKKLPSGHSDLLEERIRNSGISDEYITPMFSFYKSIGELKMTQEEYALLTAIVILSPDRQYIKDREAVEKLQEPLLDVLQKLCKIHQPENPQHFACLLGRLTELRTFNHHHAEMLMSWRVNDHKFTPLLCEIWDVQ
How it was run: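 HepG2 cells transiently transfected with multiplexed cis-element reporter units read endogenous transcription factor activity. After 24 h compound exposure, reporter mRNA was quantified by RT-PCR, fluorescent labelling, HpaI digestion and capillary electrophoresis; bidirectional fitting versus DMSO baseline.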

[18] = molecular target: Retinoic acid receptor alpha (Homo sapiens) (UniProt P10276); assay: ATG_DR5_RAR_CIS: Attagene CIS-FACTORIAL HepG2 Assay for human Retinoic Acid Receptor Alpha (RARE), DR5 submotif (AID 2282934); details: HepG2 Attagene cis-factorial RARE DR5 reporter, mRNA; actives raise or lower the signal
Sequence of Retinoic acid receptor alpha (Homo sapiens) (P10276 whole entry, looked up): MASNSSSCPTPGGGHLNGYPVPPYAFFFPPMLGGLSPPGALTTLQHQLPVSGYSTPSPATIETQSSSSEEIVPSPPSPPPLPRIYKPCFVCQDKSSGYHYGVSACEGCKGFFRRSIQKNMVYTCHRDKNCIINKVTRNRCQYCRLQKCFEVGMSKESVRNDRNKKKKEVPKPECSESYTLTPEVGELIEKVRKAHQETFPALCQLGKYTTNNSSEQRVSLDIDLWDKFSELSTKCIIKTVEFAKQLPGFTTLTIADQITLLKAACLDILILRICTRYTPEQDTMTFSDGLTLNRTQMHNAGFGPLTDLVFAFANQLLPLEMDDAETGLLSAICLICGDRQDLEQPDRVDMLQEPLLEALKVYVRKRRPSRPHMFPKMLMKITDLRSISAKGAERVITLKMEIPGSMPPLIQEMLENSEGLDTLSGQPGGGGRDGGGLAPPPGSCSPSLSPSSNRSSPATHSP
How it was run: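 Transient MRTU transfection of HepG2; 24 h compound treatment; TriZol RNA, oligo(dT) RT, PCR, FAM labelling, capillary electrophoresis. Bidirectional fit vs DMSO. Endogenous TF activity at DR5 RARE.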

[19] = ATG_GATA_CIS: Attagene CIS-FACTORIAL HepG2 Assay for human GATA Binding Protein (AID 2282944); details: HepG2 GATA cis-element reporter, Attagene multiplex mRNA; actives raise or lower the signal
How it was run: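 Transfected cis-reporter HepG2 cells were treated with chemicals for 24 hours. Total RNA was then converted to cDNA, amplified with reporter-specific primers and analysed by fluorescent capillary electrophoresis, using DMSO-treated wells as baseline.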

[20] = ATG_BRE_CIS: Attagene CIS-FACTORIAL HepG2 Assay for human Bone Morphogenetic Protein (BMP) Response Element (BRE) (AID 2282933); details: HepG2 BMP response element reporter, Attagene transcription factor profiling; actives raise or lower the signal
How it was run: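 A HepG2 multiplex reporter system measured inducible reporter mRNA 24 h post-dosing. Detection: RT-PCR, 6-FAM primer extension, HpaI digestion, capillary electrophoresis. Activity fitted bidirectionally relative to DMSO.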

Measured: AC50

c1cc[c]([Hg][c]2ccccc2)cc1
active: [1] 21.3 µM | [10] 26.4 µM
not listed: [18] | [19] | [20]
inactive: all other assays above

O=C(Nc1ccc2[nH]ccc2c1)c1cc2cc(F)ccc2n1Cc1cccc(F)c1
active: [1] 20.3 µM | [2] 11 µM | [3] 7.44 µM | [5] 7.29 µM | [8] 19.2 µM | [10] 11 µM | [17] 2.93 µM
not listed: [11] | [14] | [20]
inactive: all other assays above

C=C(C)C(=O)[O][Sn]([CH2]CCC)([CH2]CCC)[CH2]CCC
active: [2] 0.288 µM | [5] 0.451 µM | [6] 412 nM | [8] 0.562 µM | [15] 665 nM | [17] 0.0112 µM
not listed: [13] | [18] | [20]
inactive: all other assays above

CCC[CH2][Sn]([Cl])([Cl])[Cl]
not listed: [14] | [18] | [20]
inactive: all other assays above

ClCC(Cl)CCl
not listed: [4] | [12] | [17] | [19]
inactive: all other assays above

Cc1ccc(N)cc1Cl
not listed: [4] | [12] | [17] | [18]
inactive: all other assays above

CN(C)N=O
not listed: [12] | [13] | [14] | [18] | [20]
inactive: all other assays above

ClC1=C(Cl)[C@]2(Cl)[C@@H]3[C@@H](Cl)[C@@H](Cl)C[C@@H]3[C@@]1(Cl)C2(Cl)Cl
not listed: [4] | [18] | [20]
inactive: all other assays above

CC(C#N)CCC#N (centres undefined)
not listed: [11] | [14] | [17] | [19] | [20]
inactive: all other assays above

O=C(O)C(Cl)(Cl)Cl
not listed: [4] | [11] | [12] | [17]
inactive: all other assays above

CC(C)CCCCCCOC(=O)c1ccccc1C(=O)OCCCCCCC(C)C
not listed: [11] | [12] | [13] | [18] | [20]
inactive: all other assays above

O=C(OC1CCCCC1)c1ccccc1C(=O)OC1CCCCC1
active: [2] 74.7 µM | [3] 13.7 µM | [4] 17.4 µM | [5] 38.1 µM | [7] 187 µM | [10] 25.1 µM | [12] 29.2 µM | [17] 28.9 µM
not listed: [11] | [18] | [20]
inactive: all other assays above

COc1ccccc1OC
not listed: [4] | [13] | [17]
inactive: all other assays above

BrCCBr
not listed: [14] | [17] | [18] | [20]
inactive: all other assays above

CC(C)(OO)c1ccccc1
active: [8] 55.2 µM
not listed: [18] | [20]
inactive: all other assays above

O=[N+]([O-])c1ccc2c3c(cccc13)CC2
not listed: [4] | [13]
inactive: all other assays above

CCCCCCCCCl
not listed: [11] | [19] | [20]
inactive: all other assays above

CC(=O)OC(c1ccccc1)C(Cl)(Cl)Cl (centres undefined)
active: [12] 73.8 µM
not listed: [4] | [18]
inactive: all other assays above
